Test results taken from paper PMC4336329 (PLoS ONE, 2015).
In all, about 310,000 compounds went through this assay and about 14,000 (4.5%) showed an effect of 50% or more. Effects have a minus sign here. The list comes from a sample in which strong results are over-represented; it also holds similar structures and randomly drawn compounds.

The compounds below were run against human ether-à-go-go-related gene (hERG) potassium channel (human, UniProt Q12809) (assay: primary screen, population patch clamp on CHO cells stably expressing hERG; higher = less effect of the substance).
Chain of human ether-à-go-go-related gene (hERG) potassium channel (Q12809 whole entry, looked up): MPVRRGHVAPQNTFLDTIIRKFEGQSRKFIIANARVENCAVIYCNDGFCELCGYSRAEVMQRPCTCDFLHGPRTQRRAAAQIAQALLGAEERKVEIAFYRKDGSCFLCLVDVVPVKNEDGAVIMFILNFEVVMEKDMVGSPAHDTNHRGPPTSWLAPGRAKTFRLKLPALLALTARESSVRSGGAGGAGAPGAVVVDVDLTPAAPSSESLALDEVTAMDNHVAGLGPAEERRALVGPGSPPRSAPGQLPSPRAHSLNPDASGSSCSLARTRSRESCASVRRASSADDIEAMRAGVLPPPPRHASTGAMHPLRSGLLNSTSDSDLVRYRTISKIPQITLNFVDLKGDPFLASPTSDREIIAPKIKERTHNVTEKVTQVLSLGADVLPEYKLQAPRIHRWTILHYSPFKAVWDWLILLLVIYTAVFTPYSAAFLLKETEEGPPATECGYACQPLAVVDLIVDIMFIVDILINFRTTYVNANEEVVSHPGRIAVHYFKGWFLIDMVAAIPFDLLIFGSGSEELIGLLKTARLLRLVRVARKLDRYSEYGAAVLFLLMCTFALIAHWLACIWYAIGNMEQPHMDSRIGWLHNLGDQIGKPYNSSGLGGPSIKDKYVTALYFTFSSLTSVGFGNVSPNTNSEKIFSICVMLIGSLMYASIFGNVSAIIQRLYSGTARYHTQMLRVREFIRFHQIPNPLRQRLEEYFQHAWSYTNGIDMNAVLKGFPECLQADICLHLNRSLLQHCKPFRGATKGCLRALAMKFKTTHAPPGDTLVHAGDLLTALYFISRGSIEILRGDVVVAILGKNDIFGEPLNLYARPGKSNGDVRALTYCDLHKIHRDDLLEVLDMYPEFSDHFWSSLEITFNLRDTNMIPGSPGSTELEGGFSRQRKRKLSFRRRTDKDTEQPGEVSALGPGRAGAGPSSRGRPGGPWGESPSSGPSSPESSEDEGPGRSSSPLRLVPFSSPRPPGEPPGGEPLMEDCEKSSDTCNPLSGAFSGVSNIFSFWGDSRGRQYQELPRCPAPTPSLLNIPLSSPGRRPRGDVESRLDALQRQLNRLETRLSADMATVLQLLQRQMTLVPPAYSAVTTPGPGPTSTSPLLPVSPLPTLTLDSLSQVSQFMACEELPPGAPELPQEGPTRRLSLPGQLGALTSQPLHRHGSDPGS
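Further: peak tail current of the secondary pulse compared with the same well before compound.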

SMILES | hERG current change (%, negative = inhibition) at 10uM [%]
O=C(NCCc1nnc2ccc(NCc3ccc(F)cc3)nn12)c1ccccc1 | -29
CCc1nnc(NC(=O)CSc2nnc(-c3ccoc3C)n2-c2cccc(C)c2)s1 | -58.3
Cn1nc(-c2ccc(Cl)cc2)c2cc(C(=O)NCCCN3CCCC3)sc21 | -59.5
CCN(CC(=O)NCc1ccc(F)cc1)C(=O)CN1CCN(c2ccccc2OC)CC1 | -61.4
COc1ccc(NC(=O)CC2SC(=N)N(c3ccccc3)C2=O)c(OC)c1 (stereo not shown) | 29.4
CSc1nc(N)n2nc(-c3ccc(Cl)cc3)cc2n1 | 5.44
Cc1c(C(=O)N(Cc2ccccc2)C2CCS(=O)(=O)C2)oc2ccccc12 (stereo not shown) | -38.5
CCc1noc(C)c1C(=O)N1CCOCC1 | 14.4
CC1(C)CC(=O)/C(=C(/O)Cc2ccccc2)C(=NCCc2ccccc2)C1 | -45.2
Cc1[nH]c2ccc(Br)cc2c(=O)c1CN1CCOCC1 | -27.2
C#CCNC(=O)C1=C[C@@H](c2ccc(C(F)(F)F)cc2)C[C@@H](OCCCCO)O1 | -53.8
CC(NCc1ccc(OCc2ccc(Cl)cc2)cc1)C(O)c1ccccc1.Cl (stereo not shown) | -62.5
COc1cc(C(=O)Nc2ccc(S(=O)(=O)Nc3nccc(C)n3)cc2)cc(OC)c1OC | 12.9
Cc1ccccc1S(=O)(=O)Cc1ccc(C(=O)NCCN2CCN(Cc3ccccc3)CC2)o1 | -61.9
CCN(CC)C(=O)c1c(NC(=O)c2ccccc2)sc(C)c1C | -6.01
O=C(CSc1nc(NS(=O)(=O)c2ccccc2)cc(=O)[nH]1)Nc1ccc(F)cc1 | 10.7
CCN(CC)CCCNC(=O)c1cc2c(-c3ccc(Cl)cc3)nn(C)c2s1 | -59.9
CCn1cc(C(=O)O)c(=O)c2cnc(N3CCN(C(=S)Nc4ccccc4Cl)CC3)nc21 | -4.66
Cc1ccc(NC(=O)CN2CCN(c3ccccn3)CC2)c(Cl)c1 | -1.57
COc1cc(OC)cc(C(=O)Nc2cccc(NC(=O)c3ccccc3)c2)c1 | -27.3
CCCNC(=O)c1onc(CSc2ccc(F)cc2)c1C(=O)NCCC | 5.35
COc1cc(CNCCNC(=O)c2nonc2N)ccc1OCc1ccc(Cl)cc1.Cl | -74.4
O=C(c1ccc(Cl)cc1)N1CCN(c2ncccn2)CC1 | 6.85

SMILES | hERG current change (%, negative = inhibition) at 10uM [%]
COc1ccc(NC(=O)CN(C)C(=O)c2ccc(NS(=O)(=O)c3ccc(C)c([N+](=O)[O-])c3)cc2)cc1 | -2.55
Clc1ccc(Cn2cccc2C2=NCCO2)cc1 | 4.69
O=C1CC(c2ccccc2)CC(O)=C1C=NC1CCCC1 (stereo not shown) | -5.2
CCOC(=O)N1CCN(C(=O)CNC(=O)c2ccc(Br)o2)CC1 | 11.7
O=C1c2ccccc2C(=O)N1CCC(c1ccc(F)cc1)c1ccco1 (stereo not shown) | -6.1
CCOC(=O)C1CCN(C(=O)/C(=C/c2ccccc2)NC(=O)c2ccccc2)CC1 | -30
COc1cccc(NC(=O)Cc2csc(NC(=O)Nc3ccccc3OC)n2)c1 | 18.2
O=C(c1ccncc1)N1CCN(C(=O)c2ccncc2)CC1 | 12
O=C(COC(=O)c1cc([N+](=O)[O-])ccc1N1CCOCC1)c1ccc(Br)cc1 | -44.6
Cc1cc(C)n(-c2nc(Nc3ccccc3)nc(-n3nc(C)cc3C)n2)n1 | 15.6
CC1(C)O[C@H]2CC(=O)OC[C@]23[C@H]2CC[C@@]4(C)[C@H](c5ccoc5)OC(=O)[C@H]5O[C@]54[C@]2(C)[C@@H](O)C[C@@H]13 | 17.1
Cc1ccc2c(O)c(C)c(=O)[nH]c2n1 | 24.3
CC(NC(=O)CCn1nc(-c2ccc(Cl)cc2)ccc1=O)c1ccccc1 (stereo not shown) | -60.6
O=C(CCCn1c(SCC(=O)c2ccc(Cl)cc2)nc2ccccc2c1=O)NCc1ccco1 | 3.21
CCOc1ccc(C(C(=O)NC2CCCC2)N(CCCO)C(=O)c2ccc(-c3ccccc3)[nH]2)cc1 (stereo not shown) | -61.6
Cc1cc(C)cc(NC(=S)NC2CC3CCCC(C2)N3CC(C)C)c1 (stereo not shown) | -7.32
O=C(NC(=S)Nc1ccccc1N1CCCCC1)c1cccs1 | 6.21
CCOc1ccc(CN2CCNC(=O)C2CC(=O)O)cc1 (stereo not shown) | 11.1
Cc1ccc(CSc2ncnc3c2cnn3-c2ccc(C)cc2)cc1 | 30.7
NC(=O)c1cc2n(n1)C(C(F)(F)F)CC(c1ccco1)N2 (stereo not shown) | -7.54
C=CCOc1cccc(C2NC(=O)c3ccccc3O2)c1 (stereo not shown) | 21.4
O=C(CCCOc1ccccc1)NCCc1ccccc1 | -3.36
Cc1ccc2nc(N/C(=N/S(=O)(=O)c3cccs3)c3ccccc3Cl)sc2c1 | -7.11
